# Rin1-Abl PPI inh: inhibitors of human Rin1-Abl protein interaction; P00519+Q13671; hit rate 0.4% among 360,000; TR-FRET Rin1/Abl binding, biochemical; inhibition, % at 7.35 µM; in the data active = inhibition above about 5%, passing the limit was not always enough
# Target sequence (P00519 whole entry, looked up): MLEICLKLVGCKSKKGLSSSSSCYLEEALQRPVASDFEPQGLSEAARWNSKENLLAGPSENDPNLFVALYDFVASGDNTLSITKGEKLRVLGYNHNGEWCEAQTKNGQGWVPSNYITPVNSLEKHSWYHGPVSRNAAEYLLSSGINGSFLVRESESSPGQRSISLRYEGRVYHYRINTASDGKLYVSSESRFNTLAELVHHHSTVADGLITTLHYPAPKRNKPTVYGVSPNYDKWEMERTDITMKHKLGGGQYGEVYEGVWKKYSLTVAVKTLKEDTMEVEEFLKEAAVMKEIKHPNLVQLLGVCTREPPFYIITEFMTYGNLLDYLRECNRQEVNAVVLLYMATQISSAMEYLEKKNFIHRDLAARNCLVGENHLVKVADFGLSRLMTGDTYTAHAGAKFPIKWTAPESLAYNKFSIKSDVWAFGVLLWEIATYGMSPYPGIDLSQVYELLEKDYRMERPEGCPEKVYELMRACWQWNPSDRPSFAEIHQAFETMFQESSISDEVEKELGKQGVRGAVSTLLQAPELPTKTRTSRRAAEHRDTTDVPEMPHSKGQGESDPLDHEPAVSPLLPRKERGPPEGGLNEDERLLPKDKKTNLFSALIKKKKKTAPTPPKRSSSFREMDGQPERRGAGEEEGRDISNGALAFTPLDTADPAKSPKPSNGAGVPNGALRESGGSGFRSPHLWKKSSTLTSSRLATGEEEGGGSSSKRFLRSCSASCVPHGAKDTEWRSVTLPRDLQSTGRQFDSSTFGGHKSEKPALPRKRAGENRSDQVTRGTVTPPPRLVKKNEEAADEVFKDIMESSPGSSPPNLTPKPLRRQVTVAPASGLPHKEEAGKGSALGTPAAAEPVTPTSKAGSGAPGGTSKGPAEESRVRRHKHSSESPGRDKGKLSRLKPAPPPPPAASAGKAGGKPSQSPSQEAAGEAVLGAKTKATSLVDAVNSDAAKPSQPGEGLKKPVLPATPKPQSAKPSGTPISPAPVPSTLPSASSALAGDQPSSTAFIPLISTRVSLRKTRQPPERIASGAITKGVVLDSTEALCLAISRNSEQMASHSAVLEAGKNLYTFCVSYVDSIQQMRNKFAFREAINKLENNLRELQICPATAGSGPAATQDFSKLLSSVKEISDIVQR
# Target sequence (Q13671 whole entry, looked up): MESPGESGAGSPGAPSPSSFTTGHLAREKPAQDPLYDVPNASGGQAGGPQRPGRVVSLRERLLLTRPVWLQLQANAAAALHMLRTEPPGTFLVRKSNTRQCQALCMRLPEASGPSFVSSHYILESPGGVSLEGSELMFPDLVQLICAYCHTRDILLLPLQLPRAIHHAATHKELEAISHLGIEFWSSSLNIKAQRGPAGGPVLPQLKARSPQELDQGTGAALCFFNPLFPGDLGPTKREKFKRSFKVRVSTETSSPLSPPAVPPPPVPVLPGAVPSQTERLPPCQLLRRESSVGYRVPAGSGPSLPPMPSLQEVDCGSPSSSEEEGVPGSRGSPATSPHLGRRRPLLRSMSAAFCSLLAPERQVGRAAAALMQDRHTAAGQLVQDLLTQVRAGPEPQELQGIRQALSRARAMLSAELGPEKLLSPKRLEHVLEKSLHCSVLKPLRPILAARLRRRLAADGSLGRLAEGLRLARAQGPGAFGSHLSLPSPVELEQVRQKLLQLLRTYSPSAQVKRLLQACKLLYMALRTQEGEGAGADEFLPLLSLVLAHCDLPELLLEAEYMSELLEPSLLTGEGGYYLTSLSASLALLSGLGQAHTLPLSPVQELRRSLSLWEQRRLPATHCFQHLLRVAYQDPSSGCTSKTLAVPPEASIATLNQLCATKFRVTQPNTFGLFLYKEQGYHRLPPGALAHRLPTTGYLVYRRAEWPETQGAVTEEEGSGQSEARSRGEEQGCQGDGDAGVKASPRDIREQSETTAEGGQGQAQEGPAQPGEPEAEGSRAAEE
# MBD2 DNA inh: blocks human MBD2 binding to methylated DNA. inhibition, % at 4.4 µM. AID 686964. Q9UBB5. TR-FRET, MBD2 binding to methylated oligonucleotide. hit rate 0.31% among 370,000; in the data active = inhibition above about 13%
# LEDGF integ inh: blocks HIV-1 LEDGF/p75-dependent DNA integration; TR-FRET IN-LEDGF/p75 DNA integration, Eu/Cy5; inhibition, % at 3.7 µM; hit rate 0.64% among 370,000; AID 743269;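 active = inhibition above the screen-wide mean plus 3 SD, cut at about 13% in these data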;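 also: signal is the Cy5 over europium emission ratio at 671 and 618 nm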
# UHRF1 binding: blocks human UHRF1 binding to methylated DNA; UHRF1 binding to methylated oligo, TR-FRET; inhibition, % at 4.4 µM; AID 687016; hit rate 0.75% among 370,000; in the data active = inhibition above about 21%;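 also: UHRF1 SRA domain binding a hemimethylated CpG hairpin DNA probe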
# TCR-CD3 inh: human TCR-CD3 binding inhibition; TAMRA-labeled TCR probe fluorescence, biochemical; inhibition, % at 9.4 µM; hit rate 0.37% among 360,000; in the data active = inhibition above about 19%;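 also: recombinant mutant TCR 2C K166C tagged with TAMRA read by polarization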
# BSA TAMRA ctr: BSA probe counter-screen for TCR-CD3 inhibitors; inhibition, % at 9.4 µM; shares compounds with TCR-CD3 inh; AID 652035; hit rate 10% among 1,200; TAMRA-labeled BSA probe fluorescence counterscreen; in the data active = inhibition above about 23%
# TCR-CD3 conf: confirmation of human TCR-CD3 interaction inhibitors; shares compounds with TCR-CD3 inh; TAMRA-labeled TCR probe fluorescence binding assay; inhibition, % at 9.4 µM; hit rate 48% among 1,200; AID 652036; in the data active = inhibition above about 19%
# UHRF1 ctr MBD2: UHRF1 methyl-oligo binding inhibition as MBD2 counter-screen. shares compounds with MBD2 DNA inh. UHRF1 binding to methylated oligonucleotide, TR-FRET. inhibition, % at 4.4 µM. hit rate 25% among 1,000; in the data active = inhibition above about 21%;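 also: UHRF1 SRA domain binding a labeled hemimethylated CpG hairpin DNA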
# MBD2 confirm: MBD2-DBD methyl-DNA binding inhibition, TR-FRET confirmation; TR-FRET MBD2-DBD binding to methylated oligonucleotide; shares compounds with MBD2 DNA inh; hit rate 26% among 1,000; inhibition, % at 4.4 µM; AID 720531
# IN multimer up: activates HIV-1 integrase multimerization in LEDGF counter-screen; TR-FRET HIV-1 integrase multimerization, biochemical; AID 1053131; shares compounds with LEDGF integ inh; activation, % at 7.7 µM; hit rate 17% among 2,000; in the data active = activation above about 8.9%
# TRFRET interf: optically interferes with TR-FRET readout in LEDGF counter-screen. shares compounds with LEDGF integ inh. TR-FRET optical interference counterscreen, HIV-1 IN multimerization. 2,000 tested, under 10 active. AID 1053135. inhibition, % at 7.7 µM;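 active = inhibition above the mean over all tested compounds plus 3 SD, which no compound reached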
# LEDGF integ conf: confirmation of HIV-1 LEDGF/p75-dependent integration inhibitors. shares compounds with LEDGF integ inh. inhibition, % at 3.7 µM. TR-FRET LEDGF/p75-dependent HIV-1 integration, biochemical. hit rate 36% among 2,000
# Numbers stand for hits; n = inactive; x = no result shown; + = active, no number; ! = not confirmed by another sample. Most compounds without a hit are left out; they make up all but 2% or so of the library. Rule as the data show it, unless noted: active = inhibition above about 14%; inactive = the rest.
SMILES,Rin1-Abl PPI inh,MBD2 DNA inh,LEDGF integ inh,UHRF1 binding,TCR-CD3 inh,UHRF1 ctr MBD2,MBD2 confirm,others
CC1=C(C)CC2(CC1)C(=O)NC(=O)NC2=O,n,n,n,n,n,x,x,
CCNC(=O)NC(=O)C(C)OC(=O)c1c(C)nn(Cc2ccccc2)c1Cl (centres undefined),n,n,n,n,n,x,x,
C[n+]1c2ccccc2nc2ccc(NCCO)cc21,n,n,n,n,196,x,x,BSA TAMRA ctr=177;TCR-CD3 conf=139
Cc1ccc(N2C(=O)NC(=O)/C(=C\c3cc(C)n(-c4cc(C(=O)O)cc(C(=O)O)c4)c3C)C2=O)cc1,n,n,35.8,25.7,n,x,x,IN multimer up=n;TRFRET interf=n;LEDGF integ conf=n
O=c1cccc2n1CC1CC2CN(c2ncnc3c2cnn3-c2ccc(Cl)cc2)C1 (centres undefined),n,n,n,n,n,x,x,
COc1ccc(-c2n(-c3ccccn3)c3ccccc3[n+]2-c2ccccn2)cc1,n,46,n,31,n,74,88,
NC(=O)c1c(NC(=O)c2ccc(S(=O)(=O)N(CCCl)CCCl)cc2)sc2c1CCCCC2,n,x,x,x,x,x,x,
CN1CC(C(=O)c2ccc([N+](=O)[O-])cc2)C(c2ccc(Cl)cc2)C1 (centres undefined),n,n,n,n,n,x,x,
CCC(=NCc1ccc(F)cc1)c1c(O)n(C)c(=O)n(C)c1=O,n,n,n,n,n,x,x,
C/C(=N\Nc1ccccc1)c1c(O)n(Cc2ccccc2)c(=O)[nH]c1=O,n,n,n,n,n,x,x,
NC(=O)c1ccc(N=Cc2c(O)n(Cc3ccco3)c(=O)[nH]c2=O)cc1,n,23,57,60,21,n,22,BSA TAMRA ctr=n;TCR-CD3 conf=26;IN multimer up=12;TRFRET interf=n;LEDGF integ conf=50
CC(=O)Nc1ccc(C=C2C(=O)NC(=O)NC2=O)cc1,n,n,n,n,51,x,x,BSA TAMRA ctr=n;TCR-CD3 conf=n
COc1ccc2c(c1O)-c1c(OC)c(OC)cc3c1[C@H](C2)N(C)CC3,n,n,n,n,n,x,x,
CCC1=Nc2cc(C(=O)N3CCC4(CC3)OCCO4)ccc2Sc2ccc(C)cc21,n,21,n,n,n,n,n,
CCS(=O)(=O)Nc1cccc(C(=C2CCCCC2)c2cnc[nH]2)c1,n,n,n,n,n,x,x,
OCCOCCO,n,n,n,n,n,x,x,
O=C(N/N=C/c1c(O)n(Cc2ccccc2)c(=O)[nH]c1=O)c1ccncc1,n,n,n,n,26,x,x,BSA TAMRA ctr=n;TCR-CD3 conf=n
Cc1cccc(N2C(=O)/C(=C/c3ccc(CN(CCC#N)S(C)(=O)=O)o3)C(=O)NC2=S)c1,n,n,25.2,n,n,x,x,IN multimer up=n;TRFRET interf=n;LEDGF integ conf=36.0
COC1CC2C=C(C)C=CC=CC(=O)NC(c3ccccc3)CC=CCCC(O)CC(=O)C2=C1O (centres undefined),n,n,22.4,n,n,x,x,IN multimer up=n;TRFRET interf=n;LEDGF integ conf=49.8
CC(C)(O)/C=C/C(=O)C(C)(O)C1C(O)CC2(C)C3CC=C4C(C=C(O)C(=O)C4(C)C)C3(C)C(=O)CC12C (centres undefined),n,n,n,n,n,x,x,
COC(=O)CC1(CC(=O)OC)C(=O)N(c2ccccc2)C(=O)N(c2ccccc2)C1=O,n,55,n,n,n,n,n,
Cc1c(CCC(=O)N2C[C@H]3C[C@@H](C2)c2cccc(=O)n2C3)c(=O)oc2c(C)c(O)ccc12,n,n,n,n,n,x,x,
O=C(N/N=C/c1c(O)n(Cc2ccc(F)cc2)c(=O)[nH]c1=O)c1ccccc1,n,n,n,n,n,x,x,
CN1C(=O)/C(=C/c2ccc(Cl)s2)C(=O)NC1=S,n,n,n,n,n,x,x,
C/C(=N\NC(=O)c1ccccc1O)c1c(O)n(Cc2ccccc2)c(=O)[nH]c1=O,n,n,n,n,34,x,x,BSA TAMRA ctr=n;TCR-CD3 conf=37
SMILES,Rin1-Abl PPI inh,MBD2 DNA inh,LEDGF integ inh,UHRF1 binding,TCR-CD3 inh,UHRF1 ctr MBD2,MBD2 confirm,others
CNc1ccc2nc3ccccc3[n+](C)c2c1,n,15,n,n,+,n,20,BSA TAMRA ctr=+;TCR-CD3 conf=184
C/C(=N\NC(=O)c1ccncc1)c1c(O)n(Cc2ccccc2)c(=O)[nH]c1=O,n,n,n,n,19,x,x,BSA TAMRA ctr=n;TCR-CD3 conf=n
COc1cc2c(cc1O)CC1c3c(cc(O)c(OC)c3-2)CCN1C (centres undefined),n,n,n,n,22,x,x,BSA TAMRA ctr=n;TCR-CD3 conf=n
CC(C)CNC(=O)c1c(N)n(Cc2ccco2)c2nc3ccccc3nc12,n,n,n,n,n,x,x,
O=C(N/N=C/c1c(O)n(-c2ccccc2)c(=S)[nH]c1=O)c1ccccc1,n,n,n,n,27,x,x,BSA TAMRA ctr=n;TCR-CD3 conf=n
CC[C@@H](CO)NC(=O)[C@@H]1C=C2c3cccc4c3c(cn4C)C[C@H]2N(C)C1,n,n,24.6!,n,n,x,x,IN multimer up=n;TRFRET interf=n;LEDGF integ conf=13.9
Nc1c(C(=O)NCC2CCCO2)c2nc3ccccc3nc2n1Cc1ccco1 (centres undefined),n,17,n,n,n,n,n,
O=C1NC(=S)NC(=O)C1C1CCCCC1,n,n,n,n,n,x,x,
COC(=O)C1=C(c2ccc(Cl)c(C(F)(F)F)c2)C[C@@H]2CC[C@H]1N2C(=O)NCCOc1ccccc1,n,x,x,x,x,x,x,
O=C1NC(=O)N(CCc2ccc(F)cc2)C(=O)/C1=C\C=C\c1ccccc1,n,n,n,n,n,x,x,
CCc1ccc(N2C(=O)NC(=O)/C(=C\c3cc(C)n(-c4cc(C(=O)O)cc(C(=O)O)c4)c3C)C2=O)cc1,n,n,29.4,n,n,x,x,IN multimer up=n;TRFRET interf=n;LEDGF integ conf=21.4
CCC(CO)NC(=O)C1C=C2c3cccc4[nH]cc(c34)CC2N(C)C1 (centres undefined),n,n,21.3,n,n,x,x,IN multimer up=n;TRFRET interf=n;LEDGF integ conf=n
CCCCn1c(O)c(/C=C/C=Nc2ccccc2)c(=O)[nH]c1=O,n,n,n,n,n,x,x,
C=CCN1C[C@@H](C)N(C(c2ccc(C(=O)N(CC)CC)cc2)c2cccc(OC)c2)C[C@@H]1C (some centres undefined),n,n,n,n,n,x,x,
COCCCn1c(N)c(C(=O)OCCOC)c2nc3ccccc3nc21,n,n,27.8,n,n,x,x,IN multimer up=n;TRFRET interf=n;LEDGF integ conf=n
COc1ccc(-n2c(O)c(C(C)=NCCN3CCNCC3)c(=O)[nH]c2=O)cc1,n,n,17.4,n,n,x,x,IN multimer up=n;TRFRET interf=n;LEDGF integ conf=n
C#CC[N+]1(C)[C@@H]2CC[C@H]1CC(OC(=O)C(CO)c1ccccc1)C2 (some centres undefined),n,n,n,n,n,x,x,
